Data taken from PubChem BioAssay (NCATS).
Inconclusive results are not listed. Values without a mark were called inactive. Calls of active or inactive are those of the source. Calls follow the shape of the dose curve; as a rule, active = well fitted inhibition curve with a large enough effect; inconclusive = small, poorly fitted or top-dose-only effect; inactive = flat fitted curve, though single readings scatter. Where a SMILES comes first, the peptide text is derived from it. The star is where a group is joined. AFC = O=c1cc(C(F)(F)F)c2ccc(N*)cc2o1

test: P-glycoprotein substrates identified in KB-8-5-11 adenocarcinoma cell line, qHTS therapeutic library screen (AID 1346987); settings: KB-8-5-11 (P-gp overexpressing) viability, CellTiter-Glo, 72 h; series mostly up to 44.5 µM; activity change, negative = cytotoxicity: at the top concentration; also: nearly all actives have a fitted effect of over 65% in size
Outline: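 KB-8-5-11: colchicine-selected sub-line of KB-3-1 over-expressing P-gp; assay medium lacked colchicine. 72 h drug exposure at 37 degree C, CellTiter-Glo.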
% is scaled to controls: 0 for no effect and ±100 for the full control effect; potency is read from the fitted curve at half-maximal effect.

Question: Which “activity change, negative = cytotoxicity” value does the source give for `CC1(C)CCCC2(C)C(CO)C3CCC2C31` (configuration not stated) here?
Answer: Its value is 7.35%.

Question: Which “activity change, negative = cytotoxicity” value does the source give for `NC(=O)[C@H]1CCCCc2c1[nH]c1ccc(Cl)cc21` here?
Answer: Its value is 8.12% [at 17.3 µM].

Question: With `C=C1CC2(C(=O)O)CC1CCC2C1(C)CCCC2(C)C(=O)OC(O)C21` (configuration not stated) as the molecule, how does the “outcome” value read?
Answer: Its value is “inactive”.

Question: Which “activity change, negative = cytotoxicity” value does the source give for `CC(=O)N[C@@H](CC(C)C)C(=O)N[C@@H](CCC(=O)O)C(=O)N[C@@H](CCC(=O)O)C(=O)N[C@@H](CC(=O)O)C(=O)Nc1ccc2c(C(F)(F)F)cc(=O)oc2c1` (Ac-LEED-{AFC}) here?
Answer: The value was 0.209%.

Question: With `CCC(C)/C=C(C)/C=C/C1=CC2=C(Cl)C(=O)C(C)(OC(C)=O)C(=O)C2=CN1C1CCCCN(C(CCC(N)=O)C(=O)O)C1=O` (configuration not stated) as the molecule, how does the “outcome” value read?
Answer: Its value is “inactive [at 17.3 µM]”.

Question: For `C=C1C(O[C@@H]2O[C@H](CO)[C@@H](O)[C@H](O)[C@@H]2O)CC2C(C)(C)C(O)CCC2(C)C1CC/C(C)=C\CO` (some centres not stated), which “outcome” value is on record?
Answer: Its value is “inactive [at 17.3 µM]”.

Question: Which “outcome” value does the source give for `CCNC(=O)CCC/C=C\C[C@@H]1[C@@H](/C=C/C(O)CCc2ccccc2)[C@@H](O)C[C@@H]1O` (some centres not stated) here?
Answer: The value was “inactive”.

Question: Which outcome does the source give for `CC(=O)O[C@H]1CC[C@@]2(CI)C(=CC[C@@H]3[C@@H]2CC[C@]2(C)[C@@H]([C@H](C)CCCC(C)C)CC[C@@H]32)C1` here?
Answer: Its outcome is “inactive [at 9.29 µM]”.

Question: For `CC(C)C(C#N)O[C@@H]1O[C@H](CO[C@@H]2OC[C@](O)(CO)[C@H]2O)[C@@H](O)[C@H](O)[C@H]1O` (some centres not stated), which “activity change, negative = cytotoxicity” value is on record?
Answer: Its value is 1.66%.

Question: For `CCC1CC2C(C)=CC3CCCCC3C2(C)C2(OC(=O)C(C)(O)OC2=O)O1` (configuration not stated), which “outcome” value is on record?
Answer: Its value is “inactive”.

Question: With `CNC(=O)Nc1ccc(OC)c(NC(=O)NC(=O)c2cc(F)c(F)cc2Cl)c1` as the molecule, how does the “outcome” value read?
Answer: The value was “inactive”.

Question: For `CC1=C(C)C(=O)OC(C(C)C2C(O)CC3C4C5OC5C5(O)CC(OC6OC(CO)C(O)C(O)C6O)CC(O)C5(C)C4CCC32C)C1` (configuration not stated), which “outcome” value is on record?
Answer: Its value is “inactive [at 17.3 µM]”.

Question: For `CC1OC(O[C@H]2[C@@H](O)C[C@@]3(C)C([C@H](O)C[C@]4(C)C3CC=C3C5CC(C)(C)CC[C@]5(C(=O)OC5OC(CO)C(O)C(O)C5OC5OCC(OC6OCC(OC7OCC(O)C(O)C7O)C(O)C6O)C(OC6OCC(O)(CO)C6O)C5O)CC[C@]34C)[C@]2(C)CO)C(O)C(O)C1O` (some centres not stated), which activity change, negative = cytotoxicity is on record?
Answer: The activity change, negative = cytotoxicity was 1.18% [at 9.29 µM].

Question: Which “activity change, negative = cytotoxicity” value does the source give for `CC1(C)C(O)CCC2(C)C1C(O)C=C1COC(=O)C12O` (configuration not stated) here?
Answer: Its value is 9.08%.

Question: Which activity change, negative = cytotoxicity does the source give for `CC(=O)O[C@@H]1[C@H](O[C@@H]2OC[C@](O)(CO)[C@H]2O)[C@@H](O[C@@H]2O[C@@H](C)[C@H](O)[C@@H](O)[C@H]2O)[C@H](OC(=O)[C@]23CCC(C)(C)C[C@H]2C2=CCC4[C@@]5(C)C[C@H](O)[C@H](O[C@@H]6O[C@H](C(=O)O)[C@@H](O)[C@H](O)[C@H]6O)[C@@](C)(C(=O)O)C5CC[C@@]4(C)[C@]2(C)CC3)O[C@@H]1C` (some centres not stated) here?
Answer: Its activity change, negative = cytotoxicity is 1.88% [at 9.29 µM].

Question: Which outcome does the source give for `CC1(C)CCC2(C(=O)OC3OC(COC4OC(CO)C(O)C(O)C4O)C(O)C(O)C3O)CCC3(C)C(=CCC4C5(C)CCC(O)C(C)(C(=O)O)C5CCC43C)C2C1O` (configuration not stated) here?
Answer: The outcome was “inactive [at 9.29 µM]”.

Question: For `COC(=O)C12C(=O)C(C)=C(O)C1(C)C(C)=CC1C34CCC(OC3=O)C(C)(C)C4CCC12C` (configuration not stated), which “activity change, negative = cytotoxicity” value is on record?
Answer: The value was 6.08% [at 17.3 µM].

Question: With `CC(C)(O)C1=CCC23COC(C2)C(O)(C(=O)O)CCC13` (configuration not stated) as the molecule, how does the “outcome” value read?
Answer: Its value is “inactive”.

Question: With `C[C@@H]1O[C@@H](O[C@H]2[C@H](O[C@H]3[C@H](O[C@H]4CC[C@@]5(CO)C(CC[C@]6(C)C5CC=C5C7CC(C)(C)C[C@@H](O)[C@]7(C)CC[C@]56C)C4(C)C)O[C@H](C(=O)O)[C@@H](O)[C@@H]3O)OC[C@@H](O)[C@@H]2O)[C@H](O)[C@H](O)[C@H]1O` (some centres not stated) as the molecule, how does the outcome read?
Answer: Its outcome is “inactive [at 9.29 µM]”.

Question: Which Potency does the source give for `C#C[C@]1(O)CC[C@H]2[C@@H]3CCC4=C/C(=N/O)CC[C@@H]4[C@H]3CC[C@@]21CC` here?
Answer: Its Potency is 5.8 µM (active).

Question: Which “activity change, negative = cytotoxicity” value does the source give for `CC(Oc1ccccc1)C(=O)N[C@@H]1C(=O)N2[C@@H]1SC(C)(C)[C@@H]2C(=O)O` (some centres not stated) here?
Answer: The value was 12.2% [at 17.3 µM].

Question: For `NCc1ccc(OCCCc2sc(-c3ccc4c(c3)/C(=N/Nc3nc5ccccc5s3)CCC4)nc2C(=O)O)cc1`, which “activity change, negative = cytotoxicity” value is on record?
Answer: Its value is -26.6%.

Question: With `C=C1CCC(OC(C)=O)C2(C)CC3(O)OC(=O)C(C)=C3CC12` (configuration not stated) as the molecule, how does the “outcome” value read?
Answer: The value was “inactive”.

Question: With `CC1CCC2C(C)(C)CC(C)(CO)C2(O)C1C(=O)O` (configuration not stated) as the molecule, how does the “outcome” value read?
Answer: Its value is “inactive”.

Question: With `CC(=O)NC(CCC(=O)O)C(=O)NCCc1ccc(O)cc1` (configuration not stated) as the molecule, how does the “activity change, negative = cytotoxicity” value read?
Answer: Its value is 8.39%.

Question: Which “activity change, negative = cytotoxicity” value does the source give for `C[C@@H]1CC[C@]2(C)C(C[C@@H](O)[C@H](O)[C@]23CO3)[C@@]1(C)CCc1ccoc1` (some centres not stated) here?
Answer: Its value is -1.18%.

Question: With `CC(C)(O)C1CC=C(C(=O)OCC2OC(Oc3c(O)cc(C(=O)O)cc3O)C(O)C(O)C2O)CC1` (configuration not stated) as the molecule, how does the “outcome” value read?
Answer: The value was “inactive [at 17.3 µM]”.
